# Rows were chosen to be rich in hits. Some 3.7% of all compounds tested hit in one or more screens of this group.
# PTHR1 agonist = agonists of human PTHR1 parathyroid hormone receptor; 410,000 compounds, 0.075% hits; Potency, µM (series often up to 115 µM), for the others: top-dose activation, usual class: activators; Q03431; HEK293 GP2 PTHR1 cells, GloSensor cAMP luminescence, 1 h; note: potency is the fitted concentration of half-maximal effect; nearly all actives have a fitted effect of over 55% in size
#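 HEK-293-derived GP2 cells expressing PTHR1 and a GloSensor cAMP reporter, 3,000/well, plated overnight, given luciferin plus IBMX (each 0.5 mM as added) for 1 h at 37 °C, then compound for 1 h at 37 °C. Luminescence was read after 15 min at room temperature.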
# DRD3 agonist = D3 dopamine receptor (human) agonism; P35462; D3R DiscoveRx beta-arrestin cells, luminescence, 90 min; max activation, %; 410,000 compounds, 0.58% hits; in the data active = max activation above about 30%; note: 0% is about no effect
#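 Agonist-mode cell screen: cells plated at 1500/well and incubated overnight at 37 °C, then exposed to library compounds for 90 min at 37 °C. Detection reagent was added for 30–60 min at room temperature, and luminescence was read.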
# BRCA1 expr act = increases BRCA1 expression; MCF7-BRCA1-FFLuc reporter, luminescence, 48 h; response scale: scaled: vehicle 0%, 10 µM genistein 100%; Potency, µM (doses to about 46.1 µM), without a hit: top-dose activation, hits mostly activators; 380,000 compounds, 1.1% hits; AID 624202; note: potency is the fitted concentration of half-maximal effect; nearly all actives have a fitted effect of over 80% in size
#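 Using MCF7 cells harboring a BRCA1 firefly luciferase reporter, plated 2 h before compound pinning, the screen measured luminescence after 48 h incubation. Responses were normalized to DMSO and 10 microM genistein, then fitted for concentration-effect.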
# RGS4 inhibitor = inhibitors of human regulator of G protein signaling 4; P49798; Transcreener GDP fluorescence polarization, RGS4-accelerated GTP hydrolysis; Potency, µM (titrated, usually from 114 µM), without a hit: top-dose activity change, negative = inhibition, hits mostly inhibitors; 390,000 compounds, 0.039% hits; AID 504845; note: potency is the fitted concentration of half-maximal effect; % is set by controls: 0 for no effect and ±100 for the full control effect; nearly all actives have a fitted effect of over 75% in size
# Target sequence (P49798 whole entry, looked up): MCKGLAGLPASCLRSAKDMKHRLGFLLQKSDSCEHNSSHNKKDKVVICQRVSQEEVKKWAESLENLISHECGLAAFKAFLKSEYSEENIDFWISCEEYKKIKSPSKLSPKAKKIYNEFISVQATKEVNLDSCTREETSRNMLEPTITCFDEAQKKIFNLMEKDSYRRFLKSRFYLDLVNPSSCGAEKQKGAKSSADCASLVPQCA
#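 MLSMR compounds (23 nl, pin-transferred) preincubated 10 min at room temperature with a 500nM (2x) first reagent, then RGS4 at 900nM (2x) plus Transcreener GDP mix added; fluorescence polarization (620/688 nm) read before and after 90 min at 30 °C.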
# D3 antag = D3 dopamine receptor (human) antagonism. AID 652054. P35462. 360,000 compounds, 2.5% hits. D3R cells, DiscoveRx beta-arrestin luminescence, antagonist mode; hits give low values. max response, negative = inhibition, %; in the data active = max response below about -50%; inconclusive = no clear call, values can overlap the other calls; note: % is set by controls: 0 for no effect and ±100 for the full control effect
#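 Cells plated overnight at 1500 cells/well, then exposed to library compounds with dopamine controls for 90 minutes at 37 degrees C. DiscoveRx reagent added for 30–60 minutes at room temperature; luminescence read, quantitative HTS format.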
# B2AR arrestin = recruits beta-arrestin to the human beta2-adrenergic receptor; AID 492947; Potency, µM (highest dose often 46.1 µM), inactives show top-dose activation, most hits filed as activators; beta-arrestin recruitment to beta2AR, cell-based reporter; 330,000 compounds, 0.02% hits;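 note: potency is the fitted concentration of half-maximal effect; 0% = DMSO controls and full agonism = EC100 isoproterenol or metaproterenol; nearly all actives have a fitted effect of over 65% in size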
# Target sequence (P07550 whole entry, looked up): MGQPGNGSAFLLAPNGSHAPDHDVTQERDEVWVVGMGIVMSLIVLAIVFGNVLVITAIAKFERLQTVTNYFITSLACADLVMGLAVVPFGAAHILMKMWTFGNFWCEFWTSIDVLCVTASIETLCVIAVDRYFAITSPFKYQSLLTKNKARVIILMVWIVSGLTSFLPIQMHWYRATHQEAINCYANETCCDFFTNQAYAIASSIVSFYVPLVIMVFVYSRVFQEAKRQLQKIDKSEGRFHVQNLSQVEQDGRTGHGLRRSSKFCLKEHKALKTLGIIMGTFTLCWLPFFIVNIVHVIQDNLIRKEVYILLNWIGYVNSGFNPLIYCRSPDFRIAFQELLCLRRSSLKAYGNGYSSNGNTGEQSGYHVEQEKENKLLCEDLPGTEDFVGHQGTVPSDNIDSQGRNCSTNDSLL
# Starred values were filed as active, the others as inactive; i = inactive; u = inconclusive; x = not tested or not shown; ! = a repeat was not active; [ ] = remark or other dose. Unless noted, calls come from the whole dose curve; as a rule, active = well fitted curve in the direction sought with a large enough effect; inconclusive = small, poorly fitted or top-dose-only effect, or another doubt; inactive = no such curve, though single readings can be large; an effect the other way counts as inactive or inconclusive.
SMILES,PTHR1 agonist,DRD3 agonist,BRCA1 expr act,RGS4 inhibitor,D3 antag,B2AR arrestin
COc1ccc(N2C(=O)CC(N3CCN(c4ccccc4F)CC3)C2=O)cc1 (stereo unspecified),-16%[57.5 µM],4,0%,-17%,-66*,0%
Cc1cc(C)cc(C(=O)Nc2nc3ccccc3[nH]2)c1,0%,0,7.9µM*,-24%,12,-1%
COc1ccc(NC2=NCCCCC2)cc1,i,-2,0%,0%,19,-1%
CC(C)(C)NC[C@H](O)COc1nsnc1N1CCOCC1,16%,-42,35%,25%,-54*!,x
O=C(NC(=S)N1CCN(C/C=C/c2ccccc2)CC1)c1ccco1,-16%,-5,-7%,-22%,-3,0%
O=C(C[n+]1cccc(I)c1)c1ccc(F)cc1,x,x,21%,x,x,x
CNC(=S)NC1CC2CCCC(C1)N2Cc1ccc(C)cc1 (stereo unspecified),i,-9,1%,-4%[56.9 µM],-116*,-1%
COc1ccc(-c2cc(C(F)(F)F)nc(N3CCCCCC3)n2)cc1,-30%,-6,-3%,10%,-16,-1%
CNc1ccc(Br)cc(C(=O)/C=C/c2cc(OC)ccc2OC)c1=O,-77%[57.5 µM],-7,-95%,u,0,-1%
COc1ccc(-c2noc3c2-c2nc(C(C)C)sc2CC3)cc1,-45%,-3,8%,-35%,114,x
Cc1nc2ccccc2c2oc(C(=O)N3CC(C)CC(C)C3)cc12 (stereo unspecified),i,0,-7%,6%,9,0%
O=C1C(=O)C(c2ccccc2)C(=O)C1c1ccccc1 (stereo unspecified),i,87*,-8%,23%,-20,x
Cc1nc2nc(SCC(=O)NC3CCCCC3)nn2c(C)c1Cc1ccccc1Cl,i,-3,-3%,22%,x,x
CCCN1CCC2(CC1)NC(C(=O)O)Cc1c2[nH]c2ccccc12 (stereo unspecified),-24%,-2,1%,2%,10,-1%
O=C(COc1ccccc1)c1ccccc1,-22%,-5,u,2%,9,x
COc1ccc2c(c1)N(C[C@H](C)CN(C)C)c1ccccc1S2,-23%,-93,-13%,3%,-106*,x
O=C(COC(=O)C1CCN(S(=O)(=O)c2cccc3cccnc23)CC1)c1ccc(F)cc1,i,5,-1%,-7%,-52*,0%
CN1CCC(OC(c2ccccc2)c2ccc(Cl)cc2)C1 (stereo unspecified),-9%,-17,-38%,6%,-74*,x
COc1ccc(CN2C(=O)CN(S(C)(=O)=O)CC2(C)C(=O)NC(C)C)cc1OC (stereo unspecified),-39%,-9,x,x,3,x
CCN(CC)CCCNC(=O)c1ccc2c(=O)n(CCc3ccccc3)c(=O)[nH]c2c1,i,-7,-76%,-9%,x,x
CC1(Oc2ccc(CC#N)cc2)CCN(Cc2ccc(-n3ccnc3)cc2)C1 (stereo unspecified),-11%,1,11%,x,-13,x
O=C(CCn1cccn1)Nc1ccc(-c2ccno2)cc1,i,7,64%,10%,7,0%
COc1ccc(OC)c2sc(N3CCN(C(=O)CCS(=O)(=O)c4ccc(F)cc4)CC3)nc12,i,7,10%,-11%,x,x
CC(C)Nc1ccc(Nc2ccnc3cc4ccccc4cc23)cc1,i,-26,-101%,u,-79*,0%
S=C(NCCCN1CCOCC1)Nc1ccc(Nc2ccccc2)cc1,-5%,-11,0%,-6%,0,0%
SMILES,PTHR1 agonist,DRD3 agonist,BRCA1 expr act,RGS4 inhibitor,D3 antag,B2AR arrestin
Oc1c(C(c2ccccc2Cl)N2CCCC2)ccc2cccnc12 (stereo unspecified),-16%,-7,-81%,-32%,-53*,5%
Cc1ccc(SCc2nc3ccccc3[nH]2)cc1,-30%,3,3.5µM*,6%,-3,0%
FC(F)(F)c1cccc(N2CCN(C3CC4CCC3C4)CC2)c1 (stereo unspecified),i,-1,-25%,-13%,-23,0%
COc1ccc(-c2nnc(-c3ccc(C)cc3)o2)cc1,-7%,-4,2.8µM*,-23%[56.9 µM],6,0%
Cc1ccc(-c2noc(CN3CCCCC3)n2)cc1,-12%[57.5 µM],-5,2.5µM*,18%,-1,0%
Cn1c(CN2CCOCC2)c(C#N)c2ccccc21,i,1,1%,10%,-19,-1%
CCC(CC)C(=O)Nc1cccc(-c2cn3cccnc3n2)c1,i,-15,x,27%,x,x
O=C(Oc1oc(-c2ccco2)nc1C=Nc1ccccc1)c1ccco1,u,-8,71%,u,-50*,0%
COC(=O)c1ccc(CN2CCCC(C(=O)c3ccccc3OC)C2)cc1 (stereo unspecified),i,-25,-28%,15%,-51*,0%
Cn1ccnc1SCC(=O)Nc1ccc(Oc2ccccc2)cc1,-22%[57.5 µM],3,10µM*,1%,-3,0%
CC(=O)NC1(C2CCCCC2=O)CCCCC1 (stereo unspecified),-4%[57.5 µM],-1,29%,10%[56.9 µM],-65*,0%
O=C(OCC(=O)N1CCN(c2ccccc2)CC1)c1ccccc1[N+](=O)[O-],-25%,8,13µM*,u,-4,0%
Cn1nnc2cc(C(=O)Nc3ccc(Cl)cc3)ccc21,-19%,-5,26%,-49%,-6,0%
N/C(=N\OC(=O)c1ccc2ccccc2c1)c1cccc([N+](=O)[O-])c1,-8%,4,67%,9%,8,0%
COc1cc(/C=N/n2c(C)n[nH]c2=S)ccc1OCc1ccc(F)cc1,i,-9,5.6µM*,-50%,u,-1%
COc1ccc2nc(SCC(=O)NC(C)(C)C)[nH]c2c1,i,-3,22%,0%,13,-1%
CCc1ccc2c(CN3CCc4cc(OC)c(OC)cc4C3)cc(=O)oc2c1,-45%,31*,-69%,-13%,-20,0%
O=c1[nH]c2cc3c(cc2cc1C(c1nnnn1Cc1ccccc1)N1CCCCCC1)OCCO3 (stereo unspecified),i,-1,-59%,-21%,-19,0%
COCCNc1oc(-c2ccc(C)cc2)nc1C#N,-70%,2,u,5%,16,5%

# Screens as filed in PubChem BioAssay.
